Screening data from PubChem BioAssay.
Shown are actives, neighbours in structure and some others; about 5.4% of the full set was active somewhere.
ALR inh = human ALR oxidase inhibition via reduced H2O2. P55789. purified ALR, DTT oxidation, H2O2 HRP-luminol luminescence. inhibition, % (concentration not given with the values). hit rate 3.8% among 290,000. AID 485317;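 active means mean replicate inhibition above about 79%, with every replicate also reaching it, limit read from the data; inconclusive means only one of the two criteria met; inactive means mean below limit and not every replicate reaching it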
Calb FLC = affects C. albicans growth with fluconazole; hit rate 0.57% among 300,000; growth inhibition, % (concentration not given with the values); C. albicans CaCi-2 (fluconazole-resistant clinical isolate) + fluconazole, Alamar Blue growth, 48 h;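 active means growth inhibition above about 58% in most replicates, limit read from the data, passing the limit was not always enough; inconclusive means exactly half the replicates above a set limit; inactive means most replicates below a set limit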;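 further: all wells also contain fluconazole at 8 µg/ml as a sub-toxic cotreatment; 0% = median of DMSO wells and 100% = median of geldanamycin control wells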
CSC inhib = blocks cancer stem cells; cancer stem cell-like cells viability, luminescence; inhibition, % at 7.5 µM; hit rate 1.1% among 300,000; in the data active means inhibition above about 75%; inconclusive means no clear call, values can overlap the other calls; tested in HMLE shEcad cells
PP5 primary = PP5 (human) phosphatase inhibition; AID 1987; hit rate 0.18% among 320,000; inhibition, % at 6.7 µM; purified PP5c, OMFP substrate fluorescence;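 active means inhibition above the campaign's mean inhibition across all tested compounds plus 3 SD, cut at about 9.5% in these data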;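 further: 0% = DMSO only and 100% = 100 µM cantharidin control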
Target sequence (P53041 whole entry, looked up): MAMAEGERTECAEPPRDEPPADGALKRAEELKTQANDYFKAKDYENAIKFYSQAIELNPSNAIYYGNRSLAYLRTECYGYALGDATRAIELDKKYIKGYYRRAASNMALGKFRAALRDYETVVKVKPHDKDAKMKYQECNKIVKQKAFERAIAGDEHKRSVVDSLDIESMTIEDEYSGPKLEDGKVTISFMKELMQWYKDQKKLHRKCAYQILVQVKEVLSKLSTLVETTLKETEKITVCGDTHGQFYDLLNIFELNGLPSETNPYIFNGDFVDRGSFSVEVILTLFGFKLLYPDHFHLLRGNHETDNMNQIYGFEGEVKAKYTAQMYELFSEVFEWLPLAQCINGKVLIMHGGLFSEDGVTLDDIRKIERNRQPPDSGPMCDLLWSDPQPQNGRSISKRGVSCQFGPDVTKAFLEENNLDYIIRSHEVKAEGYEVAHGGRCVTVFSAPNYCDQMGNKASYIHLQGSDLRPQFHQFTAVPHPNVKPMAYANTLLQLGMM
PP1 inh = blocks human PP1-alpha phosphatase, a PP5 counter-screen; P62136; purified PP1alpha, OMFP fluorescence; inhibition, % at 6.7 µM; hit rate 0.9% among 320,000; AID 2235;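 active means inhibition above the mean inhibition of all tested compounds plus 3 SD, computed separately for each screening campaign, cut at about 15% in these data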
PP5 inh confirm = confirmation of human PP5 phosphatase inhibitors; inhibition, % at 6.7 µM; Purified PP5, fluorogenic phosphatase substrate, fluorescence; hit rate 22% among 460; shares compounds with PP5 primary; in the data active means inhibition above about 9.5%
PP1 inh counter = inhibits human PP1 phosphatase in PP5 counter-screen. shares compounds with PP5 primary. PP1 enzyme, fluorescent phosphatase substrate. inhibition, % at 6.7 µM. hit rate 4% among 460; in the data active means inhibition above about 16%
* marks the source's active call; other numbers are inactive results; ? = inconclusive; . = no result given.

SMILES	ALR inh	Calb FLC	CSC inhib	PP5 primary	PP1 inh	PP5 inh confirm	PP1 inh counter
COc1cccc(NC(=O)CN2C(=O)CSc3ccc(S(=O)(=O)N4CCOCC4)cc32)c1	-2	-8	-4	1	-1	.	.
CC1=C(C(=O)OC(C)C)C2(O)C(=O)c3ccccc3C2(O)N1 (stereo not drawn)	-13	0	-17	12*	0	16*	0
O=c1c2c(O)cc(O)cc2oc2c(O)ccc(O[C@H]3O[C@@H](CO)[C@H](O)[C@@H](O)[C@@H]3O)c12	20	.	-1	.	.	.	.
CCc1ccc2c(CN3CCOCC3)cc(=O)oc2c1	.	8	-7	0	-1	.	.
O=C(CS(=O)CC(=O)Nc1ccc(Cl)cc1)NCC1OCCc2ccccc21 (stereo not drawn)	.	13	.	.	.	.	.
CC(C)c1ccc(C(O)P(=O)(OCc2ccccc2)c2ccc(N(C)C)cc2)cc1 (stereo not drawn)	-1	-18	9	9.7*	3	5	6
Cc1cc(NC(=O)c2ccco2)ccc1NC(=O)Cc1cccs1	-1	-21	-8	-1	-5	.	.
COc1ccc(C(=O)c2nccc3cc(OC)c(OC)cc23)cc1OC	-25	.	3	13*	2	48*	7
O=C(Nc1ccc(Nc2ccccc2)cc1)c1cccc(F)c1	7	15	75*	9.8*	-1	3	2
CCCOc1cc2c(C#N)c(N3CCCC3)nc(N)c2c(N)n1	60	-2	-13	11*	4	38*	3
Cc1c(NC(=O)Nc2ccc([N+](=O)[O-])cc2)c(=O)n(-c2ccccc2)n1C	-2	-3	-5	2	-3	.	.
Cc1ccc(N2CCN(C(=S)c3ccc(-c4cccc([N+](=O)[O-])c4)o3)CC2)cc1	.	17	-5	-2	1	.	.
CC1=C(C(=O)Nc2cc(-c3cccc(F)c3)[nH]n2)C2(CCCCC2)OC1=O	86*	36	11	10*	4	15*	5
CCN(CC)C1=CC2=CC(=C(C#N)C#N)CCC2CC1 (stereo not drawn)	?	.	-1	-61	-47	-142	-48
Cc1cc(C)n(CC(O)COc2ccc(F)cc2)n1 (stereo not drawn)	-5	4	-7	3	1	.	.
COC(=O)CCC(=O)OC1(C)C(=O)C=C2C=C(C3CC3)N(CC3CC3)C=C2C1=O (stereo not drawn)	.	3	-2	12*	0	37*	14
O=C(Nc1ccc(OC(F)(F)F)cc1)N1CCN(c2ccnc3cc(Cl)ccc23)CC1	-8	35	64	10*	2	5	5
CCOC(=O)c1cccc(NC(=O)CSc2nnc(COc3ccccc3)n2CC)c1	-8	6	-16	12*	-3	-5	-3
CC(C)(C)NC(=O)c1ccc(NC(=O)c2ccccc2-c2ccccc2C(=O)O)cc1	0	6	-14	10*	5	-8	-7
Cc1ccccc1NC(=O)Nc1ccccc1C(=O)NCc1ccccc1	.	0	-8	17*	0	-3	-2
[O-]c1n[n+](-c2ccc(Cl)cc2)cc2ccccc12	72	-23	9	2	0	.	.
O=C(Nc1ccccc1)N(Cc1cccs1)C1CCCC1	0	-26	26	0	3	.	.
CC1(C(=O)Nc2ccc3c(c2)OCCO3)CC1(Cl)Cl (stereo not drawn)	0	-4	-5	19*	-3	-5	-4
CC(C)Nc1nc(NC(C)C)nc(C(N)=O)n1	-1	-16	-4	11*	0	-7	-6
O=C(COc1cccc2ccccc12)Nc1nc2ccccc2[nH]1	.	.	19	10*	0	5	3
SMILES	ALR inh	Calb FLC	CSC inhib	PP5 primary	PP1 inh	PP5 inh confirm	PP1 inh counter
Cc1ccc(-c2noc(CN3C(C)CCCC3C)n2)cc1 (stereo not drawn)	-20	5	6	0	1	.	.
c1ccc2cc(-c3csnn3)ccc2c1	-39	-12	.	3	2	.	.
CNS(=O)(=O)c1cccc2cccnc12	4	-3	-3	-3	3	.	.
O=c1[nH]c(Nc2ccccc2)cc2cc(Br)ccc12	-1	4	19	14*	-1	34*	8
C=CCc1ccc(O)c(-c2cc(CC=C)ccc2O)c1	?	-3	-10	11*	6	3	6
COC(=O)CCC(=O)OC1(C)C(=O)C2=CN(CCN3CCOCC3)C(c3ccc(OC)cc3)=CC2=C(Br)C1=O (stereo not drawn)	-20	13	-2	11*	2	37*	10
O=c1[nH]c(Nc2ccccc2)cc2ccccc12	6	17	4	11*	-1	34*	0
CCCS(=O)(=O)N1CCCC(C(=O)NCC(OC)OC)C1 (stereo not drawn)	0	-21	-13	0	1	.	.
CC(C)CCNC(=O)[C@H](CC(C)C)NC(=O)[C@H]1O[C@@H]1C(=O)O	?	6	1	-2	5	.	.
CC(=O)NC(=S)Nc1ccc(NC(=S)NC(=O)c2cccs2)cc1	-4	1	-8	4	0	.	.
CCOc1ccc(S(=O)(=O)NC(C)(C)C)cc1-c1nc2c(C(C)(C)C)nn(C)c2c(=O)[nH]1	-4	10	.	10*	7	3	4
C=CCc1c(C)nc(SC)nc1Nc1ccc(C(=O)O)cc1	-3	1	-8	11*	-2	-5	-4
COC(=O)CCC(=O)OC1(C)C(=O)C=C2C=C(C3CC3)N(C3CCCC3)C=C2C1=O (stereo not drawn)	.	-7	-9	12*	3	32*	7
NS(=O)(=O)c1ccc(NC2=CC(=O)C(=O)c3ccccc32)cc1	-9	42	61	11*	1	37*	7
CCC(=O)Nc1ccc(N2CCCCC2)c(C(=O)Nc2ccccc2C)c1	23	35	.	5	1	.	.
CC1(C)CC(=O)C(C(c2ccc(F)cc2)C2C(=O)CC(C)(C)CC2=O)C(=O)C1	18	0	-5	1	-1	.	.
CC(C)c1ccc(NC2CCCN(C(=O)CCn3cnnn3)C2)cc1 (stereo not drawn)	67	7	13	3	2	.	.
Cc1cc[n+](CC[n+]2ccc(C)cc2)cc1	-6	5	0	3	-2	.	.
COc1cc2c(cc1OC)C(c1ccc(O)cc1)NCC2 (stereo not drawn)	-2	-28	-8	1	-4	.	.
COc1ccc2occ(C(=O)c3coc4ccc(O)c(CN(C)C)c34)c2c1	3	-7	-3	11*	1	-2	-2
COc1ccc(-c2nc(N)ncc2-c2ccc(OC)c(OC)c2)c(O)c1	13	11	7	.	.	.	.
Cc1ccc(NC(=O)CC2(CC(=O)O)CCCC2)cc1	-7	3	-5	-2	-3	.	.
O=c1oc2ccc(Cl)cc2nc1/C=C(\O)c1cccs1	-5	8	29	12*	1	-4	-3
